# Reference: publication PMC4666376, “Characterisation of aptamer–target interactions by branched selection and high-throughput sequencing of SELEX pools”
# Biological target: PAI-1 wild type, active (human, UniProt P05121 24-402)
# Assay: branched SELEX with high-throughput sequencing; PAI-1 immobilised on polyclonal anti-PAI-1 antibody; HBS (10 mM HEPES pH 7.4, 140 mM NaCl), 2 mM MgCl2, 2 mM CaCl2, 0.1% BSA; RNA pool 100 nM; PAI-1 captured on antibody-coated wells; 45 min; binding temperature not stated (PAI-1 capture at room temperature); high values mean tight binding;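 further: Pool frequency after one selection round with this target divided by frequency before selection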
# Settings: protein: recombinant; tags: N-terminal His6; structured_RNA; 2'-F pyrimidines
# Sequence of PAI-1 wild type, active (P05121 24-402): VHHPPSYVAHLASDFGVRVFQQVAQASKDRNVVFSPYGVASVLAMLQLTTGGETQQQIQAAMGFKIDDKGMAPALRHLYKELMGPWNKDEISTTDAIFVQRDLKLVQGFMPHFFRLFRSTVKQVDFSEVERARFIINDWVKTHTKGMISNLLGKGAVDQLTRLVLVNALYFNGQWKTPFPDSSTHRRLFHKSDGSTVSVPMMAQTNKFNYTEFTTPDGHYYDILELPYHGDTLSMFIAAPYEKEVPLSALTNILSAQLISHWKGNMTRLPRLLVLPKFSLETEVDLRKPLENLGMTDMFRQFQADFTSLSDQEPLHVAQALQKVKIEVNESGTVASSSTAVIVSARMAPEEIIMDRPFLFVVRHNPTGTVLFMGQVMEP
row,Sequence,binding signal
1,GGGGCCACCAACGACAUUCCGCUCAUGAUCUGUUAUCAUGAGUGCGUAGUACCGUUGAUAUAAAUAGUGCCCAUGGAUC,1.08 enrichment factor
2,GGGGCCACCAACGACAUUGUAGCAUAAUCAACCUGCGACUGUCGUGUGAUAAGGUUGAUAUAAAUAGUGCCCAUGGAUC,1.02 enrichment factor
3,GGGGCCACCAACGACAUUCUGGCCGUAGGACAAUAGUCCGAUCCAGAUAUAGAGUUGAUAUAAAUAGUGCCCAUGGAUC,0.54 enrichment factor
4,GGGGCCACCAACGACAUUUGGCGAGAUGCCAUCUUUACCUUAAUAGGUAGUUCGUUGAUAUAAAUAGUGCCCAUGGAUC,2.77 enrichment factor
5,GGGGCCACCAACGACAUUCUAGUCUGGUAGCAAUACCUAAGUUCGUCUAGAAAGUUGAUAUAAAUAGUGCCCAUGGAUC,0.89 enrichment factor
6,GGGGCCACCAACGACAUUGAGCUACGGCUAAGCCGCUAUAGUCUUCAGGAAUCGUUGAUAUAAAUAGUGCCCAUGGAUC,0.33 enrichment factor
7,GGGGCCACCAACGACAUUCCUGCAACGUAGGCGCGUAAGCUCCGAUCAAGGAUGUUGAUAUAAAUAGUGCCCAUGGAUC,0.53 enrichment factor
8,GGGGCCACCAACGACAUUUGUCAACAUAACGUAGAGCAAUUACAGCUCGAUCAGUUGAUAUAAAUAGUGCCCAUGGAUC,3.13 enrichment factor
9,GGGGCCACCAACGACAUUUGACAUCGUAGGCAAAAAAGCUGACUGUUCAGAUUGUUGAUAUAAAUAGUGCCCAUGGAUC,2.86 enrichment factor
10,GGGGCCACCAACGACAUUGUCGUAGGACGUGAGUGUCUGACCGAUGUAGUUGGGUUGAUAUAAAUAGUGCCCAUGGAUC,0.65 enrichment factor
11,GGGGCCACCAACGACAUUGUAGACUUGUCAACGGUCGACUGUCGAUACAUGUGUUGAUAUAAAUAGUGCCCAUGGAUC,0.56 enrichment factor
12,GGGGCCACCAACGACAUUCCGUCCGUGUUCAGUUAACACGCAUGUGUUUUGUGGUUGAUAUAAAUAGUGCCCAUGGAUC,1.36 enrichment factor
13,GGGGCCACCAACGACAUUUGCGUAAGCAUCCUUCGAUGUACCACAUCGAGAUCGUUGAUAUAAAUAGUGCCCAUGGAUC,1.04 enrichment factor
14,GGGGCCACCAACGACAUUGUUGAGCGCUGAGUUUCUGCGUUAGUUCUGUCAAUGUUGAUAUAAAUAGUGCCCAUGGAUC,3.37 enrichment factor
15,GGGGCCACCAACGACAUUGCGCUACGAUCAAAACACGUAGUAGUGCAACGAAUGUUGAUAUAAAUAGUGCCCAUGGAUC,0.29 enrichment factor
16,GGGGCCACCAACGACAUUGCACCUGUAGGCUAGGUCACUGGCUGACUGCAAUUGUUGAUAUAAAUAGUGCCCAUGGAUC,0.47 enrichment factor
17,GGGGCCACCAACGACAUUGUCGUAGCCGGACUCCACCGGUGACCAAUGAGCGUUGAUAUAAAUAGUGCCCAUGGAUC,0.57 enrichment factor
18,GGGGCCACCAACGACAUUCAACGUGCACUGUAGCUGUACAAAGCGACCAACGUUGAUAUAAAUAGUGCCCAUGGAUC,6.23 enrichment factor

row,Sequence,binding signal
1,GGGGCCACCAACGACAUUGCCGUAGGAAUUCGUCCUGAGUUCCGAUCAAUAGCGUUGAUAUAAAUAGUGCCCAUGGAUC,0.74 enrichment factor
2,GGGGCCACCAACGACAUUACGUAGUUUGAGAUAGUUAACUCGAACGAUUAGUUGUUGAUAUAAAUAGUGCCCAUGGAUC,1.57 enrichment factor
3,GGGGCCACCAACGACAUUGACCAUGUAGGACUUAAAGUCUGACCACAAUGUGUGUUGAUAUAAAUAGUGCCCAUGGAUC,0.6 enrichment factor
4,GGGGCCACCAACGACAUUACGUAGCUGGGUUUCACCAGCGAUUAGUUGUUGAUAUAAAUAGUGCCCAUGGAUC,0.7 enrichment factor
5,GGGGCCACCAACGACAUUACACUGUAGCGAGCCAGACUCGCGACCAAAUGCGUUGAUAUAAAUAGUGCCCAUGGAUC,0.89 enrichment factor
6,GGGGCCACCAACGACAUUGUCGUAGGCAAGUGUACGAAUCUUUGCUGACCAGUGUUGAUAUAAAUAGUGCCCAUGGAUC,2.67 enrichment factor
7,GGGGCCACCAACGACAUUGACCCAUCUCGCGUUUCCGGGAUGACUAGUAGAAUGUUGAUAUAAAUAGUGCCCAUGGAUC,0.56 enrichment factor
8,GGGGCCACCAACGACAUUGACUCCUAGUUAUACCGAUUAGGACUUGUAGAUGCGUUGAUAUAAAUAGUGCCCAUGGAUC,0.26 enrichment factor
9,GGGGCCACCAACGACAUUCGUAACGUAGGGAGUAUUCCCGAUCAGAAUGUACAGUUGAUAUAAAUAGUGCCCAUGGAUC,0.36 enrichment factor
10,GGGGCCACCAACGACAUUGAUGAUCACUGUUUCGCGCAGUGCCGUAUAUCGAUGUUGAUAUAAAUAGUGCCCAUGGAUC,4.36 enrichment factor
11,GGGGCCACCAACGACAUUAUGAGCCCUAUCUAUCGACCGAUCAUGUCACGUAGGUUGAUAUAAAUAGUGCCCAUGGAUC,1.38 enrichment factor
12,GGGGCCACCAACGACAUUACGUAGUUGCCUAAUAAAGGUAGCGAUUUGGAUUCGUUGAUAUAAAUAGUGCCCAUGGAUC,1.28 enrichment factor
13,GGGGCCACCAACGACAUUUCAUAACGUAGACUGUCUGAGUCGAUCAGAGUGUUGUUGAUAUAAAUAGUGCCCAUGGAUC,1.68 enrichment factor
14,GGGGCCACCAACGACAUUUACGCACCGUAGACUUAAUAGUCGAUUAGUACAUGUUGAUAUAAAUAGUGCCCAUGGAUC,1.19 enrichment factor
15,GGGGCCACCAACGACAUUGCAUCGUAGGCAUAUAGCUGACUGCAAUUUAGGACGUUGAUAUAAAUAGUGCCCAUGGAUC,2 enrichment factor
16,GGGGCCACCAACGACAUUAGCAGUCGUAGGCCGUAAUGGCUGACCUGUAUGACGUUGAUAUAAAUAGUGCCCAUGGAUC,0.68 enrichment factor
17,GGGGCCACCAACGACAUUAAGUUCGUCCUCUUCCAAGAGAAGGGGUCUAUGCCGUUGAUAUAAAUAGUGCCCAUGGAUC,5.35 enrichment factor
